Compounds without any hit were thinned out: in the full panel of roughly 83,000, 20% have a hit.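 The endpoint reported here, percent growth, reads 100 for growth as untreated, 0 for no net growth and -100 for all cells dead.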 The source made the active and inactive calls. How the source made its calls: active means growth percent below 10; inactive means the rest.
Key:
Assay in all cases: NCI-60 one-dose screen, 48 h (100 = growth as untreated, 0 = no growth, -100 = all killed)
Details in all cases: 10 µM unless noted
DU-145 prostate = system: DU-145 prostate
MALME-3M melanoma = system: MALME-3M melanoma
MDA-MB-231 breast = system: MDA-MB-231 breast
RXF 393 renal = system: RXF 393 renal
SF-268 CNS = system: SF-268 CNS
SF-295 CNS = system: SF-295 CNS
SF-539 CNS = system: SF-539 CNS
UACC-257 melanoma = system: UACC-257 melanoma
M14 melanoma = system: M14 melanoma
HCT-15 colon = system: HCT-15 colon
HT29 colon = system: HT29 colon
SNB-75 CNS = system: SNB-75 CNS
SNB-19 CNS = system: SNB-19 CNS
U251 CNS = system: U251 CNS
PC-3 prostate = system: PC-3 prostate
SK-MEL-5 melanoma = system: SK-MEL-5 melanoma
UACC-62 melanoma = system: UACC-62 melanoma
LOX IMVI melanoma = system: LOX IMVI melanoma
SK-MEL-28 melanoma = system: SK-MEL-28 melanoma

Measured: growth

CCNc1nc2cc(Nc3ccnc4cc(Cl)ccc34)ccc2o1
inactive: DU-145 prostate 86.2% | MALME-3M melanoma 91.7% | MDA-MB-231 breast 64.3% | RXF 393 renal 66.5% | SF-268 CNS 81.1% | SF-295 CNS 55.2% | SF-539 CNS 65.9% | UACC-257 melanoma 83.5% | M14 melanoma 61% | HCT-15 colon 40.9% | HT29 colon 31.5% | SNB-75 CNS 83.7% | SNB-19 CNS 84.4% | U251 CNS 74.4% | PC-3 prostate 64.3% | SK-MEL-5 melanoma 48.2% | UACC-62 melanoma 70.9% | LOX IMVI melanoma 58.5% | SK-MEL-28 melanoma 80.7%

N#CC1=C(N)Oc2c(cnn2-c2ccc([N+](=O)[O-])cc2[N+](=O)[O-])C1c1ccccc1 (stereo not given)
inactive: DU-145 prostate 114% | MALME-3M melanoma 99.8% | MDA-MB-231 breast 105% | RXF 393 renal 110% | SF-268 CNS 102% | SF-295 CNS 93.3% | SF-539 CNS 98.2% | UACC-257 melanoma 94.1% | M14 melanoma 95.3% | HCT-15 colon 93.2% | HT29 colon 110% | SNB-75 CNS 86.5% | SNB-19 CNS 104% | U251 CNS 102% | PC-3 prostate 105% | SK-MEL-5 melanoma 97.1% | UACC-62 melanoma 93% | LOX IMVI melanoma 102% | SK-MEL-28 melanoma 106%

O=C(/C(=C/c1ccc([N+](=O)[O-])cc1)SCc1ccc(F)cc1)c1ccc(F)cc1
inactive: DU-145 prostate 94.6% | MALME-3M melanoma 88.8% | MDA-MB-231 breast 76.1% | RXF 393 renal 97% | SF-268 CNS 80.8% | SF-295 CNS 93.2% | SF-539 CNS 105% | UACC-257 melanoma 108% | M14 melanoma 82.8% | HCT-15 colon 37.2% | HT29 colon 22% | SNB-75 CNS 96.8% | SNB-19 CNS 68.4% | U251 CNS 37.5% | PC-3 prostate 78.3% | SK-MEL-5 melanoma 95.4% | UACC-62 melanoma 63.7% | LOX IMVI melanoma 32% | SK-MEL-28 melanoma 103%

CCOc1ccc(Nc2nc(-c3ccc4c(c3)NC(=O)CO4)cs2)cc1
inactive: DU-145 prostate 77.2% | MALME-3M melanoma 69.7% | MDA-MB-231 breast 58% | RXF 393 renal 87.3% | SF-268 CNS 87.1% | SF-295 CNS 158% | SF-539 CNS 78.2% | UACC-257 melanoma 33% | M14 melanoma 68.2% | HCT-15 colon 51.3% | HT29 colon 62% | SNB-75 CNS 56.8% | SNB-19 CNS 81.4% | U251 CNS 66.8% | PC-3 prostate 24.6% | UACC-62 melanoma 52.1% | LOX IMVI melanoma 43.9% | SK-MEL-28 melanoma 33.6%
active: SK-MEL-5 melanoma -11.2%

COc1cc(NC(=O)CSc2nc3ccc(C)cc3c(=O)n2Cc2ccccc2)cc(OC)c1OC
inactive: DU-145 prostate 80.7% | MALME-3M melanoma 49.8% | MDA-MB-231 breast 35.5% | RXF 393 renal 24.3% | SF-268 CNS 69.1% | SF-295 CNS 79.9% | SF-539 CNS 11.8% | UACC-257 melanoma 61.3% | M14 melanoma 65.6% | HCT-15 colon 84.4% | HT29 colon 70.6% | SNB-19 CNS 89.8% | U251 CNS 57.6% | PC-3 prostate 74.1% | SK-MEL-5 melanoma 39.3% | UACC-62 melanoma 53.2% | LOX IMVI melanoma 61.7% | SK-MEL-28 melanoma 75.1%
active: SNB-75 CNS -5.79%

COc1cc(/C=C\c2cc(OC)c(OC)c(OC)c2)cc(N)c1OC
inactive: DU-145 prostate 110% | MALME-3M melanoma 77.9% | MDA-MB-231 breast 88.6% | RXF 393 renal 105% | SF-268 CNS 93.3% | SF-295 CNS 73.7% | SF-539 CNS 84.3% | UACC-257 melanoma 87.5% | M14 melanoma 66.1% | HCT-15 colon 70% | HT29 colon 87% | SNB-75 CNS 78.7% | SNB-19 CNS 88.6% | U251 CNS 91.2% | PC-3 prostate 82.1% | SK-MEL-5 melanoma 86.7% | UACC-62 melanoma 74.7% | LOX IMVI melanoma 86.8% | SK-MEL-28 melanoma 97.6%

COc1ccc(C(=O)c2nc3ccccc3n2CC(=O)c2ccc(Cl)cc2)cc1
inactive: DU-145 prostate 35.2% | MALME-3M melanoma 46% | MDA-MB-231 breast 35.6% | RXF 393 renal 27.8% | SF-268 CNS 41.7% | SF-295 CNS 10.2% | SF-539 CNS 16.4% | UACC-257 melanoma 37.4% | HCT-15 colon 17.4% | HT29 colon 16.1% | SNB-19 CNS 48.2% | U251 CNS 22.7% | PC-3 prostate 34.9% | SK-MEL-5 melanoma 20.5% | UACC-62 melanoma 13.2% | LOX IMVI melanoma 39.2% | SK-MEL-28 melanoma 45.5%
active: M14 melanoma 7.42% | SNB-75 CNS 1.37%

c1ccc(Cn2cnc3ccc(-c4nc(-c5ccc6c(c5)ncn6C5CCCCC5)cn5ccnc45)cc32)cc1
active: DU-145 prostate -28.2% | MALME-3M melanoma -15.4% | MDA-MB-231 breast -70.1% | RXF 393 renal -76.9% | SF-268 CNS -0.106% | SF-295 CNS -81.4% | SF-539 CNS -77.6% | UACC-257 melanoma -32.7% | M14 melanoma -4.44% | HCT-15 colon -9.03% | HT29 colon -48.7% | SNB-75 CNS -67.4% | U251 CNS -22.8% | PC-3 prostate -39.5% | SK-MEL-5 melanoma -84% | UACC-62 melanoma -31.2% | LOX IMVI melanoma -87% | SK-MEL-28 melanoma 0.441%
inactive: SNB-19 CNS 19.6%

CC(C)(C)[Si](C)(C)OC1[C@@H](O[Si](C)(C)C(C)(C)C)[C@@H](CNC(=O)NC(=O)CCl)O[C@H]1n1cnc2c(NC(=O)Nc3ccccc3)ncnc21 (stereo not given in full)
active: DU-145 prostate -2.39% | MALME-3M melanoma -70.2% | MDA-MB-231 breast -72.7% | RXF 393 renal -93.1% | SF-268 CNS -77.4% | SF-295 CNS -71.2% | SF-539 CNS -86.2% | M14 melanoma -56% | HT29 colon -48.1% | SNB-75 CNS -66.2% | SNB-19 CNS 6.83% | U251 CNS -75.6% | PC-3 prostate -36.2% | SK-MEL-5 melanoma -87.7% | UACC-62 melanoma -61.5% | LOX IMVI melanoma -88.1% | SK-MEL-28 melanoma -79.5%
inactive: UACC-257 melanoma 14.1% | HCT-15 colon 37.5%

Cc1c2cc[nH]c(=O)c2c(C)c2c1[nH]c1cc(OCCN3CCN(C)CC3)ccc12
inactive: SF-268 CNS 11.8% | HCT-15 colon 10.1% | SNB-19 CNS 12.9% | U251 CNS 17% | SK-MEL-5 melanoma 11.9%
active: DU-145 prostate 2.69% | MALME-3M melanoma -58.8% | MDA-MB-231 breast 4% | RXF 393 renal -25% | SF-295 CNS 3.16% | SF-539 CNS -0.233% | UACC-257 melanoma -1.41% | M14 melanoma -37.1% | HT29 colon -7.17% | SNB-75 CNS 7.53% | PC-3 prostate 7.38% | UACC-62 melanoma 5.81% | LOX IMVI melanoma -62.3% | SK-MEL-28 melanoma 5.74%

Reference: PubChem BioAssay (NCI)
